Compounds with a hit are over-represented: about 2.8% of the library has one in this group of screens.
PI5P4K alpha inh = inhibitors of human PI5P4K alpha | P48426 | PI5P4Kalpha enzyme, ADP-Glo luminescence, 60 min; hits give low values | max response, % | hit rate 1.2% among 330,000 | AID 652105; active means max response of -50% or lower; inconclusive means between -30% and -50%; inactive means -30% or higher; further: value at the top dose of about 77 µM; on the % scale 0 is the no-effect control and ±100 the full control effect
Target sequence (P48426 whole entry, looked up): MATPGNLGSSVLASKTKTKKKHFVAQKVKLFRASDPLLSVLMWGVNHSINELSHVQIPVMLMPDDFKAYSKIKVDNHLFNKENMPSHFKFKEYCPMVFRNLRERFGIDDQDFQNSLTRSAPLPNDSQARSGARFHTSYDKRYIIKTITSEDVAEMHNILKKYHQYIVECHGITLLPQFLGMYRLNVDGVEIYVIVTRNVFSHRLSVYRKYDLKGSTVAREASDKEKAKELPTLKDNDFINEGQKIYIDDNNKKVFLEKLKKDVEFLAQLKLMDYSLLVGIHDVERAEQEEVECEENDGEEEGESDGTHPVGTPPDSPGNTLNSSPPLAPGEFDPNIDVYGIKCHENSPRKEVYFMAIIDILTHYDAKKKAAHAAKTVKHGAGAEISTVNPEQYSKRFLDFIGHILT
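Enzyme plus substrate dispensed, test compounds pinned in, then ATP (5 microM final) added. After 60 min at RT, ADP-Glo reagent 1 for 45 min and reagent 2 for 30 min preceded luminescence imaging.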
Pol beta inh = inhibitors of human DNA polymerase beta. hit rate 1.3% among 340,000. Pol beta primer extension/strand displacement, fluorescence kinetic. Potency, µM (titrated, usually from 114 µM), without a hit: at the highest dose activity change, negative = inhibition, usual class: inhibitors. P06746. AID 485314; further: potency means the concentration at half of the fitted maximal effect; on the % scale 0 is the no-effect control and ±100 the full control effect
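Homogeneous kinetic assay of primer extension and strand displacement by 10 nM Pol beta, preincubated 15 min at room temperature with compound before 50 nM substrate (final) was added. Read at 0 and 10 min; four-parameter Hill fit.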
WRN inhibitor = blocks human WRN helicase; Q14191; hit rate 0.46% among 360,000; AID 651768; Potency, µM (titrated, usually from 114 µM), for inactives: top-dose activity change, negative = inhibition, hits mostly inhibitors; WRN helicase unwinding, fluorescent forked duplex, kinetic; further: potency means the concentration at half of the fitted maximal effect; on the % scale 0 is the no-effect control and ±100 the full control effect; nearly all actives have a fitted effect of over 55% in size
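Primary qHTS, 1536-well format. 20 nM WRN + compound, 15 min RT; start with 100 nM forked fluorophore/quencher duplex, 2 mM ATP (final); kinetic read ex 525/em 598 nm.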
POLK inh = DNA polymerase kappa (human) inhibition; Potency, µM (titrated, usually from 107 µM), for inactives: at the highest dose activity, negative = inhibition, most hits filed as inhibitors; purified Pol kappa, fluorescent DNA synthesis assay, 10 min; Q9UBT6; hit rate 0.53% among 400,000; further: potency means the concentration at half of the fitted maximal effect; on the % scale 0 is the no-effect control and ±100 the full control effect
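Readout: fluorescence, taken kinetically at 0 and 10 min. Conditions: 10 nM Pol kappa, 15 min RT compound preincubation, 50 nM substrate final. Controls: enzyme-free buffer wells.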
POLH inh = blocks human DNA polymerase eta activity; AID 588591; recombinant Pol eta, fluorescent DNA replication assay; Q9Y253; hit rate 1.2% among 390,000; Potency, µM (series often up to 114 µM), inactives show top-dose activity change, negative = inhibition, most hits filed as inhibitors; further: potency means the concentration at half of the fitted maximal effect; on the % scale 0 is the no-effect control and ±100 the full control effect
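Fluorescent replication assay: 50 nM final substrate added after a 15 min room-temperature compound preincubation with 10 nM enzyme. Signal taken at 0 min and again at 10 min.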
Pol iota inh = blocks human DNA polymerase iota activity. Q9UNA4. Pol iota fluorescent replication assay, 10 min. Potency, µM (top dose mostly 115 µM), for the others: at the top dose activity, negative = inhibition, usual class: inhibitors. hit rate 1% among 390,000. AID 588590; further: potency means the concentration at half of the fitted maximal effect
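Fluorescent replication assay read twice, at 0 min and 10 min after adding 50 nM (final) substrate. Enzyme (10 nM) and compounds were first incubated 15 min at room temperature; enzyme-free buffer wells were negative controls.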
Numbers without * were called inactive; ? = inconclusive; / = not tested or not shown; [ ] = dose if it differs, or a comment. Unless noted, the call rests on the fitted dose curve; in most records, active means well fitted curve in the direction sought with a large enough effect; inconclusive means small, poorly fitted or top-dose-only effect, or another doubt; inactive means no such curve, though single readings can be large; an effect the other way counts as inactive or inconclusive.

SMILES	PI5P4K alpha inh	Pol beta inh	WRN inhibitor	POLK inh	POLH inh	Pol iota inh
C/C=C/C=C\C(=O)Nc1cccc(C2=NOC3(C2)C[C@@H](C(N)=O)N(C(=O)c2cc([N+](=O)[O-])cc([N+](=O)[O-])c2C)C3)c1 (stereo partly specified)	-71.2*	23.4%	-7.5%	-8.9%	5.7%	?
CC1=C([N+](=O)[O-])C(c2ccc(Cl)cc2)NC(=O)N1C (stereo unspecified)	?	5.8%	70.8µM*	0.2%	-4.3%	30.2%
CCn1c2ccccc2c2nnc(SCc3ccc(C(=O)OC)o3)nc21	/	35.5µM*	-11.2%	-6.4%	-10.0%	3.2%
COc1cc(C(=O)OC2CC3CCC2(C)C3(C)C)ccc1OC(C)=O (stereo unspecified)	20.2	-0.2%	-7.7%	-11.5%	-15.6%	10.6%
O=C(Nc1ccccc1C(=O)O)/C(=C/c1ccc([N+](=O)[O-])cc1)NC(=O)c1ccc(Br)o1	-12.5	28.2µM*	-7.9%[11.6 µM]	-29.3%	39.8µM*	-17.8%
CCN(CCCNC(=O)c1cc2cc3ccc(OC)cc3nc2s1)c1cccc(C)c1	/	3.98µM*	/	?	?	79.4µM*
Cc1ccn2c(=O)nc(SCC(=O)c3ccccc3)nc2c1	-62.2*	/	?	-22.4%	20µM*	44.7µM*
O=S(=O)(c1ccc2c(c1)OCCO2)C1CCC(S(=O)(=O)c2c(F)cccc2F)CC1 (stereo unspecified)	/	/	/	0.3%	-9.8%	0.8%
Cc1ccc(N(CC(=O)N2CC(=O)Nc3ccccc32)S(=O)(=O)c2ccc3c(c2)OCCO3)cc1	/	-1.1%	-3.8%[11.6 µM]	-10.9%	-9.1%	79.4µM*
CCCCn1c(SCC(=O)c2ccc(O)c(O)c2)nc2ccsc2c1=O	-23.3	?	?	-22.0%	8.91µM*	?
N#CCC(=O)Nc1ccc(C(=O)OCC(=O)NC2CCCc3ccccc32)cc1 (stereo unspecified)	?	/	3.9%[11.6 µM]	-38.0%	39.8µM*	?
NS(=O)(=O)c1ccc(-c2ccc(/C=C3\NC(=S)NC3=O)o2)cc1	-65.9*	10.7%	-31.4%	50.1µM*	79.4µM*	10µM*
O=C(O)c1cc(N=Nc2c(O)[nH]c3ccc([N+](=O)[O-])cc23)ccc1Cl	-73.1*	-1.0%	?	1.5%	?	?
COc1ccc(-c2nnc(SCC(=O)Nc3cccc(C)c3)s2)cc1	/	-3.6%	/	-10.6%[60.1 µM]	-2.7%	5.2%
CC(=O)Oc1ccc(-c2cc3ccccc3oc2=O)cc1	3.4	/	-1.7%	14.4%	-3.0%	4.3%
COc1cc(NC(=O)[C@H]2O[C@@H](n3ccc(N)nc3=O)[C@H](O)[C@@H]2O)cc(OC)c1OC	-0.1	/	-3.4%	/	/	/
O=C1NC[C@H](CCCCN2CCN(Cc3ccccc3)C(=O)C2=O)N(CCC2CCCCC2)C1=O	-0.1	/	1.0%	/	/	/
CCn1c(C)nc2cc(C(=O)N/N=C(\C)c3ccc(N4CCOCC4)cc3)ccc21	0.1	-10.2%	-4.9%	-16.8%	-14.1%	-13.0%
COc1ccc(CC(=O)N2CCCc3ccccc32)cc1	0.3	1.8%	8.7%	-8.2%	-12.6%	-3.9%
Cc1cccc(NC(=O)CNCC(=O)Nc2cccc(C)c2C)c1C	2.2	40.5%	5.0%	18.2%	-5.1%	52.8%
Cc1ccccc1SCc1noc(C(=O)NC(C)C)c1C(=O)O	-12.4	26.6%	11.0%	-7.3%	2.4%	-1.9%
CN1C(=O)S/C(=C/c2ccccc2OCc2ccc(C(=O)O)cc2)C1=O	-3.0	7.6%	-23.8%	-8.0%	-5.7%	39.2%
CC(=O)OC[C@@H]1CN(Cc2cccc(C(F)(F)F)c2)C[C@H](n2cnc3c(NCc4ccco4)ncnc32)O1	1.0	/	-2.4%	/	/	/
C=CCOC(=O)C1=C(C)NC(SCC(=O)OCC)=C(C#N)C1c1ccc(O)c(OC)c1 (stereo unspecified)	-53.7*	?	-34.1%	-14.1%	?	8.4%
COc1ccc(S(=O)(=O)N2CCOCC2)cc1NC(=O)COC(=O)c1[nH]c(C)c(C(C)=O)c1C	-0.9	/	-24.3%	-20.6%	1.9%	-20.1%
CC(=O)Nc1cccc(NC(=O)CSc2nnc(NC(=O)c3ccco3)s2)c1	-27.0	12.4%	-35.8%	-0.3%	?	6.0%
CCC(=O)Nc1nnc(SCc2cc(=O)c3cc(C)ccc3[nH]2)s1	/	-11.0%	/	-7.1%[60.1 µM]	6.1%	-15.6%

Assay outcomes: PubChem, National Center for Advancing Translational Sciences (NCATS)
